The values that follow come from PubChem BioAssay (NCI).

Test systems include HCT-15 colon; HT29 colon; SNB-75 CNS; SNB-19 CNS; U251 CNS; PC-3 prostate; SK-MEL-5 melanoma; UACC-62 melanoma; LOX IMVI melanoma; SK-MEL-28 melanoma; SK-MEL-2 melanoma; EKVX NSCLC; SN12C renal; UO-31 renal; TK-10 renal; ACHN renal; CAKI-1 renal; CCRF-CEM leukemia; MOLT-4 leukemia; A498 renal.
Common to all, as to assay: NCI-60 one-dose screen, 48 h (100 = growth as untreated, 0 = no growth, -100 = all killed)
Settings in all cases: 10 µM unless noted

This is part of a sample that, as a whole, favours compounds with a hit. Of some 83,000 tested, about 20% had one in any assay.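 Values shown are percent growth following 48 h exposure of cells in 96-well plates to a single concentration of compound; below 10 was considered active.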 Values without a mark were called inactive. Calls of active or inactive are those of the source.

Turning to `CC(=O)N1c2ccccc2NC2=C(C(=O)N(Cc3ccccc3)C2(C)C)C1c1ccco1` (stereo not drawn), the growth in the test with HCT-15 colon was 15.7%; in the test with HT29 colon, 9.99% (active); in the test with SNB-75 CNS it was 16.8%; in the test with SNB-19 CNS it was 23.6%; in the test on U251 CNS, 24.6%; with PC-3 prostate, 29.7%. Further, the growth in the test with SK-MEL-5 melanoma was 7.88% (active); in the test with UACC-62 melanoma, 21.2%; with LOX IMVI melanoma, 25.6%; with SK-MEL-28 melanoma, 57.3%; with SK-MEL-2 melanoma, 16.9%; in the test on EKVX NSCLC, 35.4%. Also, the growth with SN12C renal was 35.9%; with UO-31 renal, 52.5%; in the test on TK-10 renal, 54.9%; in the test on ACHN renal, 33.5%; in the test with CAKI-1 renal it was 43%; in the test with CCRF-CEM leukemia, 24.1%. Besides, the growth in the test on MOLT-4 leukemia is 28.6%.

For `COc1cc(C(=O)/C=C/c2c(C)n([O-])c3ccc(Cl)cc3[n+]2=O)cc(OC)c1OC`, the growth in the test with HCT-15 colon was 29.6%; in the test on HT29 colon, 62.8%; with SNB-75 CNS, 60.4%; in the test on SNB-19 CNS it was 99.8%; in the test on U251 CNS, 61.4%; with PC-3 prostate, 46.7%. Besides, the growth is 89.4% in the test on SK-MEL-5 melanoma; 60.4% in the test with UACC-62 melanoma; 65.8% in the test on LOX IMVI melanoma; 80.8% in the test with SK-MEL-28 melanoma; 59.6% in the test with SK-MEL-2 melanoma; 80.9% with EKVX NSCLC. Moreover, the growth with SN12C renal is 56.3%; in the test on UO-31 renal it was 43%; in the test with TK-10 renal it was 46.1%; in the test with ACHN renal, 53.5%; in the test on A498 renal it was 100%; in the test on CCRF-CEM leukemia, -30.6% (active). Moreover, the growth in the test with MOLT-4 leukemia is 6.41% (active).

Turning to `O=C(c1ccccc1)N1N=C(c2ccc(-n3ccc(C(F)(F)F)n3)cc2)CC1c1ccc[nH]1` (stereo not drawn), the growth with HCT-15 colon is 70.6%; in the test on HT29 colon it was 87.1%; with SNB-75 CNS it was 80.6%; with SNB-19 CNS it was 92.7%; in the test on U251 CNS, 86%; in the test on PC-3 prostate, 83.3%. Further, the growth in the test on SK-MEL-5 melanoma is 101%; with UACC-62 melanoma it was 89.6%; in the test on LOX IMVI melanoma it was 80%; in the test with SK-MEL-28 melanoma, 92.2%; with SK-MEL-2 melanoma it was 97.7%; with EKVX NSCLC it was 88.9%. In addition, the growth in the test with SN12C renal was 98.1%; in the test on UO-31 renal, 77.8%; in the test with TK-10 renal it was 80.8%; in the test on CAKI-1 renal, 84.1%; in the test with CCRF-CEM leukemia it was 85.6%; in the test with MOLT-4 leukemia, 75.8%.

As to `COc1cccc(/C=C2\COc3ccc(-c4ccccc4)cc3C2=O)c1`, the growth is -36.9% (active) in the test on HCT-15 colon; 12.9% with HT29 colon; 10.9% in the test on SNB-75 CNS; 64.7% in the test on SNB-19 CNS; -56.1% (active) in the test with U251 CNS; 19.4% in the test with PC-3 prostate. Further, the growth in the test on SK-MEL-5 melanoma was 24%; in the test on UACC-62 melanoma, 38%; in the test on LOX IMVI melanoma, -85.5% (active); in the test with SK-MEL-28 melanoma, -36.5% (active); in the test with SK-MEL-2 melanoma, -46.4% (active); in the test with EKVX NSCLC, 99.9%. In addition, the growth is 31.4% in the test with SN12C renal; -38.1% (active) with UO-31 renal; -5.26% (active) with TK-10 renal; 50.8% with CAKI-1 renal; 45.6% with A498 renal; -32.7% (active) in the test with CCRF-CEM leukemia. Also, the growth in the test on MOLT-4 leukemia was -28.2% (active).

For `CC1NC(=S)NC(=O)/C1=C/c1cc(=O)oc2c1ccc1ccccc12` (stereo not drawn), the growth is 103% with HCT-15 colon; 87.7% with HT29 colon; 73.3% with SNB-75 CNS; 103% in the test with SNB-19 CNS; 94.9% with U251 CNS; 72.8% in the test on PC-3 prostate. In addition, the growth was 97.1% in the test with SK-MEL-5 melanoma; 99.1% with UACC-62 melanoma; 89.2% in the test on LOX IMVI melanoma; 115% in the test on SK-MEL-28 melanoma; 91% in the test on SK-MEL-2 melanoma; 88.7% with EKVX NSCLC. In addition, the growth with SN12C renal was 95.6%; in the test on UO-31 renal it was 73.6%; in the test on TK-10 renal it was 123%; with ACHN renal, 95.6%; with A498 renal it was 101%; in the test with CCRF-CEM leukemia, 81%. The growth in the test on MOLT-4 leukemia is 88.6%.

Take `COc1ccc2c(/C=C3/C(=O)NC(=S)NC3C)cc(=O)oc2c1` (stereo not drawn): the growth is 103% in the test with HCT-15 colon; 88.8% with HT29 colon; 87.3% in the test on SNB-75 CNS; 102% in the test on SNB-19 CNS; 94.2% in the test with U251 CNS; 78.6% in the test on PC-3 prostate. For the same compound, the growth in the test on SK-MEL-5 melanoma was 99.4%; with UACC-62 melanoma, 96.8%; in the test on LOX IMVI melanoma, 95.3%; in the test on SK-MEL-28 melanoma, 109%; in the test on SK-MEL-2 melanoma it was 86.8%; with EKVX NSCLC it was 101%. Further, the growth was 97.7% in the test on SN12C renal; 88.3% in the test on UO-31 renal; 93.5% in the test on TK-10 renal; 108% in the test on ACHN renal; 91.5% in the test on A498 renal; 93.2% with CCRF-CEM leukemia. Further, in the test on MOLT-4 leukemia, the growth was 90.5%.
